Assay results published in PubChem BioAssay (Tox21).
Several values for one entry are separate records, joined by “and”; a condition that tells them apart may be missing. Equal values may be shown once. Results filed as inconclusive are left out. Some compounds were tested as several samples or in several runs, with calls that do not always agree. Activity calls are given as the source filed them. Unless noted, calls follow the shape of the dose curve; as a rule, active = well fitted curve in the direction sought with a large enough effect in the repeat runs; inconclusive = weak or mixed curves; inactive = no such curve, though single readings can be large; an effect the other way counts as inactive or inconclusive.

Legend:
[1] = qHTS assay to identify small molecule antagonists of the retinoid-related orphan receptor gamma (ROR-gamma) signaling pathway - cell viability counter screen (AID 1159520); also: nearly all actives have a fitted effect of over 50% in size; also: potency is read from the fitted curve at half-maximal effect; as to activity, negative = cytotoxicity: % is scaled to controls: 0 for no effect and ±100 for the full control effect
Summary of the method: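 Tet-on ROR gamma CHO cells (1,000/well) were plated 4 hr, given compounds in DMSO for 2 hr at 37 C, then induced with 1 uM final doxycycline for 16 hr. Viability was read as ATP by CellTiter-Glo luminescence after 30 min.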

[2] = target: Nuclear receptor ROR-gamma (Homo sapiens) (UniProt P51449); experiment: qHTS assay to identify small molecule antagonists of the retinoid-related orphan receptor gamma (ROR-gamma) signaling pathway (AID 1159521; also: nearly all actives have a fitted effect of over 50% in size; also: potency is read from the fitted curve at half-maximal effect;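 as to activity change, negative = inhibition: CHO cells with doxycycline inducible ROR-gamma driving an RORE luciferase reporter; top concentration of the series differs between compounds; % is scaled to controls: 0 for no effect and ±100 for the full control effect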)
Summary of the method: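 Inducible-expression reporter assay: doxycycline (1 uM final) switched on RORγ in CHO cells bearing a ROR response element-luciferase construct, with test compounds present from 2 h beforehand. Decreased luminescence after 16 h defined antagonist activity.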

[3] = qHTS assay to identify small molecule agonists of the AP-1 signaling pathway - cell viability counter screen (AID 1159525; calls by dose curve; also: nearly all actives have a fitted effect of over 55% in size; also: potency is read from the fitted curve at half-maximal effect)
Summary of the method: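 ME-180 AP-1-bla, 2500 cells/well, Opti-MEM + 0.5% dialyzed FBS; overnight 37 °C; cpd 15-pt titration, 5 h 37 °C; CellTiter-Glo 30 min RT; luminescence read; normalised to TOAB and DMSO controls.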

[4] = qHTS assay to identify small molecule agonists of the AP-1 signaling pathway (AID 1159526; calls by dose curve; also: % is scaled to controls: 0 for no effect and ±100 for the full control effect)
[5] = qHTS assay to identify small molecule agonists of the RXR signaling pathway - cell viability counter screen (AID 1159529); also: nearly all actives have a fitted effect of over 50% in size; also: potency is read from the fitted curve at half-maximal effect
Summary of the method: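 Counter screen: CellTiter-Glo luminescence. Cells: RXR-alpha-UAS-bla HEK 293T. Medium: 2% charcoal-stripped FBS. Treatment: 16 h, 37 C. Reagent incubation: 30 min, RT.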

[6] = qHTS assay to identify small molecule antagonists of the retinoid acid receptor (RAR) signaling pathway - cell viability counter screen (AID 1159551); also: % is scaled to controls: 0 for no effect and ±100 for the full control effect; nearly all actives have a fitted effect of over 35% in size
Summary of the method: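 Seed C3RL4 cells; next day add compound, then retinol to 1 uM final; incubate 6 h at 37 C; add CellTiter-Glo; read luminescence after 30 min at RT.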

[7] = target: Retinoic acid receptor RXR-alpha (Homo sapiens) (UniProt P19793); experiment: qHTS assay to identify small molecule agonists of the RXR signaling pathway (AID 1159527; calls by dose curve; also: % is scaled to controls: 0 for no effect and ±100 for the full control effect; nearly all actives have a fitted effect of over 35% in size)
Summary of the method: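 Compounds in DMSO were added to RXR-alpha-UAS-bla HEK 293T cells kept in 2% charcoal-stripped serum, and incubated 16 hr at 37 C with 5% CO2. Reporter signal came from a 2 hr B/G FRET substrate step.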

[8] = qHTS assay to identify small molecule antagonists of the peroxisome proliferator-activated receptor delta (PPARd) signaling pathway - cell viability counter screen (AID 743213); also: potency is read from the fitted curve at half-maximal effect; nearly all actives have a fitted effect of over 50% in size
Summary of the method: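 Viability counter-screen, qHTS format: PPARd-bla HEK293H, L165041 300 nM final, 17 h compound exposure at 37 C, CellTiter-Glo luminescence after 30 min RT.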

[9] = target: Bile acid receptor (Homo sapiens) (UniProt Q96RI1); experiment: qHTS assay to identify small molecule antagonists of the farnesoid-X-receptor (FXR) signaling pathway (AID 743217; active = well fitted inhibition curve with a large enough effect in the signal ratio in the repeat runs, not every such curve was filed as active; the % refers to the signal ratio; also: potency is read from the fitted curve at half-maximal effect)
Summary of the method: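 In this cell-based antagonist screen, inhibition of CDCA-driven (50 uM final) UAS-beta-lactamase expression in HEK 293T cells was measured by FRET fluorescence following 16 h compound exposure at 37 °C.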

[10] = qHTS assay to identify small molecule agonists of the farnesoid-X-receptor (FXR) signaling pathway - cell viability counter screen (AID 743218); also: potency is read from the fitted curve at half-maximal effect; nearly all actives have a fitted effect of over 45% in size
Summary of the method: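 After 16 h at 37 C with test compounds, FXR-bla HEK 293T cells were given LiveBLAzer B/G substrate for 2 h at RT and then CellTiter-Glo; luminescence was taken after 30 min.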

[11] = qHTS assay to identify small molecule antagonists of the farnesoid-X-receptor (FXR) signaling pathway - cell viability counter screen (AID 743221; active = well fitted cell-killing curve with a large enough effect in the repeat runs, not every such curve was filed as active)
Summary of the method: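 Cytotoxicity is taken from ATP luminescence (CellTiter-Glo, 30 min, room temperature) in FXR-bla HEK 293T cells previously incubated 16 h at 37 C with compound and chenodeoxycholic acid at 50 uM final.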

[12] = qHTS assay to identify small molecule agonists of the vitamin D receptor (VDR) signaling pathway - cell viability counter screen (AID 743224)
Summary of the method: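 Here cell health was gauged by luminescent ATP detection (CellTiter-Glo, 30 min RT) in VDR-bla cells that had been incubated with test compounds for 16 h at 37C and 5% CO2.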

[13] = qHTS assay to identify small molecule antagonists of the vitamin D receptor (VDR) signaling pathway - cell viability counter screen (AID 743225)
Summary of the method: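 Same-well multiplex: following 16 h treatment of HEK 293T cells carrying a UAS-driven beta-lactamase reporter with compound and agonist (3 nM final), and a 2 h FRET substrate step, CellTiter-Glo was added and luminescence read after 30 min.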

[14] = target: Bile acid receptor (Homo sapiens) (UniProt Q96RI1); experiment: qHTS assay to identify small molecule agonists of the farnesoid-X-receptor (FXR) signaling pathway (AID 743220; active = well fitted activation curve with a large enough effect in the signal ratio in the repeat runs, not every such curve was filed as active; the % refers to the signal ratio; also: % is scaled to controls: 0 for no effect and ±100 for the full control effect)
Summary of the method: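 Beta-lactamase reporter under UAS control in GeneBLAzer FXR HEK 293T cells (5000/well) measured with LiveBLAzer FRET substrate after 2 h at room temperature. Compound exposure lasted 16 h at 37C.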

Chain of Retinoic acid receptor RXR-alpha (Homo sapiens) (P19793 whole entry, looked up): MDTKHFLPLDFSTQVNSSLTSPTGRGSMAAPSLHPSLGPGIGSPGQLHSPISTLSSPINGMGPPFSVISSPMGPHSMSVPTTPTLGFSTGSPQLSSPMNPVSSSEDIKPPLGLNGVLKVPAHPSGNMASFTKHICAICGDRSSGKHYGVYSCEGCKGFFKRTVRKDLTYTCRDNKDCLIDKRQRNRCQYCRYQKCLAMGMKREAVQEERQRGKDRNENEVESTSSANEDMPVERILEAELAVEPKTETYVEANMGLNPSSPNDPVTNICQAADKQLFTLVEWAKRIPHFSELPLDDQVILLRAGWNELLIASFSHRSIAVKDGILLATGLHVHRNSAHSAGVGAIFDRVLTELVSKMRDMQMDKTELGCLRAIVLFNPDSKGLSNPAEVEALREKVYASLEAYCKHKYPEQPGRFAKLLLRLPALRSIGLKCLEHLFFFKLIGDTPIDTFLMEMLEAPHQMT
Chain of Bile acid receptor (Homo sapiens) (Q96RI1 whole entry, looked up): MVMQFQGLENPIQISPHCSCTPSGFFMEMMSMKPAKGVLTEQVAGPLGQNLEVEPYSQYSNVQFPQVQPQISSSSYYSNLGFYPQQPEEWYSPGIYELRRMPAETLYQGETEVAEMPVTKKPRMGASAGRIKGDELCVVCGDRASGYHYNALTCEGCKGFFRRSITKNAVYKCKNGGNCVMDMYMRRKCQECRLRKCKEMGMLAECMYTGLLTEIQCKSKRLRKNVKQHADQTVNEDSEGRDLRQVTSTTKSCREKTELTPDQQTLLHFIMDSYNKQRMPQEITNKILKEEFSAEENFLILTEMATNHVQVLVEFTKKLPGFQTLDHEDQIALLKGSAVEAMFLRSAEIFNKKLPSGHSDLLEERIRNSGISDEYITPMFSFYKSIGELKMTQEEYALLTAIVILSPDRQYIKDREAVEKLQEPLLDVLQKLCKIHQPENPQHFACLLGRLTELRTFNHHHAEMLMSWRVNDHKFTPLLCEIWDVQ

O=C=NCc1cccc(CN=C=O)c1
inactive: activity, negative = cytotoxicity [1] 5.39% [at 19 µM] | activity change, negative = inhibition [2] -2.4% [at 19 µM] | viability change, negative = cytotoxic [3] -10.1% [at 15.8 µM] | activation [4] -14% [at 15.8 µM] | activity change, negative = cytotoxicity [5] -2.82% [at 15.8 µM] | activity change, negative = cytotoxicity [6] 2.07% [at 19 µM]

CCC(C)C(=O)OC (stereo not drawn)
inactive: Potency [1] | Potency [3] | Potency [4] | Potency [7] | Potency [5] | Potency [6]

Clc1cccnc1
inactive: Potency [1] | Potency [2] | Potency [3] | Potency [4] | Potency [5] | Potency [6]

Cc1cncc(C)c1
inactive: Potency [1] | Potency [3] | Potency [4] | Potency [7] | Potency [5] | Potency [6]

CC1=CCC(=O)O1
inactive: Potency [1] | Potency [2] | Potency [3] | Potency [4] | Potency [5] | Potency [6]

C=CC(=O)OCCN(CC)CC
inactive: Potency [1] | Potency [2] | Potency [3] | Potency [4] | Potency [5] | Potency [6]

CCCCCCCCCCCCOC(=O)c1cc(O)c(O)c(O)c1
active: Potency [8] 34.5 µM and 54.9 µM | Potency [9] 54.9 µM | Potency [10] 43.5 µM | Potency [11] 38.7 µM and 19.5 µM | Potency [12] 27.4 µM and 21.9 µM | Potency [13] 43.5 µM and 24.5 µM | Potency [1] 2.42 µM and 4.86 µM | Potency [2] 2.16 µM and 2.17 µM | Potency [3] 43.5 µM and 38.9 µM | Potency [5] 27.4 µM and 34.7 µM

CCOB(OCC)OCC
inactive: Potency [1] | Potency [3] | Potency [4] | Potency [7] | Potency [5] | Potency [6]

CCCCCCCCCCCCCCCCCO
inactive: activity, negative = cytotoxicity [1] -0.0509% [at 19 µM] | activity change, negative = inhibition [2] -0.415% [at 19 µM] | viability change, negative = cytotoxic [3] -0.925% [at 15.8 µM] | activation [4] -5.53% [at 15.8 µM] | activity change, negative = cytotoxicity [5] -0.179% [at 15.8 µM] | activity change, negative = cytotoxicity [6] 0.141% [at 19 µM]

CC(=O)OC1CCCCC1
inactive: Potency [1] | Potency [2] | Potency [3] | Potency [4] | Potency [5] | Potency [6]

C[C@H]1O[C@@H](O[C@H]2[C@@H](O)C[C@H](O[C@H]3[C@@H](O)C[C@H](O[C@H]4CC[C@@]5(C)[C@H](CC[C@@H]6[C@@H]5C[C@@H](O)[C@]5(C)[C@@H](C7=CC(=O)OC7)CC[C@]65O)C4)O[C@@H]3C)O[C@@H]2C)C[C@H](O)[C@@H]1O
30.7 µM (active) and inactive: Potency [1]
active: Potency [8] 24.6 nM and 13.6 nM | Potency [10] 24.6 nM and 12.2 nM | Potency [12] 17.4 nM | Potency [13] 21.9 nM and 13.6 nM | Potency [2] 4.33 µM and 8.54 µM
inactive: Potency [14] | Potency [4] | Potency [6]
